Source: PubChem
Compounds with a hit are over-represented: about 4.9% of the library has one in this group of screens.
tim10-1 inh = growth inhibitors of tim10-1 mutant yeast, primary screen, luminescence, uHTS | AID 463190, 2010 | inhibition, % at 20 µM | hit rate 2.2% among 330,000 | S. cerevisiae tim10-1 ts strain growth, BacTiter-Glo, 24 h;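 active = inhibition of at least 40%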;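 also: mutant grown at 25 °C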
SKKanGAS inh = S. pyogenes SKKanGAS growth inhibitors in kanamycin, primary screen, streptokinase expression inhibitor project, SKKanGAS strain, BacTiter-Glo luminescence; 6 h; inhibition, % at 7.5 µM; hit rate 1.3% among 300,000; AID 1662, 2009;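 active = mean replicate score, as percent of positive control median, at least 50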;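 also: strain carries kanamycin resistance gene driven by streptokinase promoter and grows in 40 µg/ml kanamycin; loss of luminescence reflects streptokinase promoter inhibition or plain growth inhibition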
NALP1 yeast inh = NALP1 inflammasome inhibitors in reconstituted yeast, colorimetric, S. cerevisiae, triplicate retest | S. cerevisiae NALP1/ASC/caspase-1 growth, X-gal OD620, 72 h | inhibition, % at 10 µM | hit rate 0.61% among 280,000; in the data active = inhibition mostly above about 24%, no sharp cut-off; inactive = mostly below about 32%
tim23-1 inh = growth inhibitors of tim23-1 mutant yeast, primary screen, luminescence, uHTS; S. cerevisiae tim23-1 growth, BacTiter-Glo luminescence, 24 h; inhibition, % at 20 µM; hit rate 1.3% among 330,000;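 active = growth inhibition of the mutant yeast at or above 50%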;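 also: temperature-sensitive mutant grown at 25 °C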
NLRP3 yeast inh = NALP3 inflammasome inhibitors in reconstituted yeast, primary screen, luminescence, uHTS | Yeast reconstituted NLRP3/ASC/caspase-1, beta-gal luminescence, 24 h | inhibition, % at 10 µM | hit rate 0.39% among 330,000 | AID 2825, 2010;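 active = inhibition of 50% or more; inactive = inhibition below 50%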
TIM10 inh = growth inhibitors of isogenic TIM10 control yeast, primary screen, counter-screen for tim10-1 yeast inhibitor project, luminescence, uHTS | S. cerevisiae TIM10 strain growth, BacTiter-Glo luminescence, 24 h | inhibition, % at 10 µM | hit rate 1.4% among 330,000 | AID 463195, 2010;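 active = inhibition of 40% or more at the single tested concentration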;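 also: wild-type TIM10 isogenic control strain grown at permissive 25 °C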
NALP3 confirm = NALP3 inhibitors retested in yeast, confirmation, luminescence, single concentration | shares compounds with NLRP3 yeast inh | yeast expressing human NALP3 | inhibition, % at 10 µM | hit rate 81% among 1,300 | AID 435006, 2010; in the data active = inhibition above about 48%
Casp1 ASC ctr = CASP1-PYCARD signaling inhibition in yeast, confirmatory test, counterassay for NLRP3 inhibitor program, one-dose; shares compounds with NLRP3 yeast inh; yeast expressing Caspase-1-ASC, luminescence counter screen; inhibition, % at 10 µM; hit rate 66% among 1,000
NALP3 retest = NALP3 inhibitors in yeast, repeat test, confirmation, luminescence, single concentration, retest | AID 488794, 2010 | inhibition, % at 10 µM | hit rate 53% among 1,000 | yeast expressing human NALP3, luminescence read-out | shares compounds with NLRP3 yeast inh
Hits are given with their value. Rule as the data show it, unless noted: active = inhibition above about 50%; inactive = the rest.

Results for CSc1oc(-c2ccccc2)nc1S(=O)(=O)c1ccc(C)cc1 ?
tim10-1 inh: inactive; SKKanGAS inh: inactive; NALP1 yeast inh: inactive; tim23-1 inh: inactive; NLRP3 yeast inh: 53; TIM10 inh: inactive; NALP3 confirm: 68; Casp1 ASC ctr: 56; NALP3 retest: inactive

Results for Cc1ccc(C(=O)NCCc2nnc3ccc(SCC(=O)N4CCCCC4)nn23)cc1 ?
tim10-1 inh: inactive; SKKanGAS inh: inactive; NALP1 yeast inh: inactive; tim23-1 inh: inactive; NLRP3 yeast inh: inactive; TIM10 inh: inactive

What do the screens show for `S=c1[nH]nc(-c2ccco2)n1/N=C/c1ccc(Cl)cc1Cl`?
tim10-1 inh: inactive; SKKanGAS inh: inactive; NALP1 yeast inh: inactive; tim23-1 inh: inactive; NLRP3 yeast inh: inactive; TIM10 inh: inactive

Results for CC(C)c1nc(NCc2ccccc2)c(C#N)c2c1CCCC2 ?
tim10-1 inh: inactive; SKKanGAS inh: 79; NALP1 yeast inh: inactive; tim23-1 inh: inactive; NLRP3 yeast inh: inactive; TIM10 inh: inactive

Results for O=S(=O)(NC1CC2CCC1C2)c1ccc(Br)s1 (stereo unspecified) ?
tim10-1 inh: inactive; SKKanGAS inh: inactive; NALP1 yeast inh: inactive; tim23-1 inh: inactive; NLRP3 yeast inh: 50; TIM10 inh: inactive; NALP3 confirm: 63; Casp1 ASC ctr: 59; NALP3 retest: inactive

Results for O=C(NN=C1C2CC3CC(C2)CC1C3)c1cccs1 ?
tim10-1 inh: inactive; SKKanGAS inh: inactive; NALP1 yeast inh: 41; tim23-1 inh: inactive; NLRP3 yeast inh: inactive; TIM10 inh: inactive

How did Fc1cccc(Nc2ncnc3c2cnn3-c2ccccc2)c1 do in these assays?
tim10-1 inh: inactive; SKKanGAS inh: inactive; NALP1 yeast inh: inactive; tim23-1 inh: inactive; NLRP3 yeast inh: 63; TIM10 inh: inactive; NALP3 confirm: 77

How did COc1ccc(-c2ccc(SCC(=O)NCc3ccco3)nn2)cc1 do in these assays?
tim10-1 inh: inactive; SKKanGAS inh: inactive; NALP1 yeast inh: inactive; tim23-1 inh: inactive; NLRP3 yeast inh: inactive; TIM10 inh: inactive; NALP3 confirm: inactive

Results for COc1ccc(C(NC(=O)c2cc(OC)ccc2OC)c2ccccc2)cc1 (stereo unspecified) ?
tim10-1 inh: inactive; SKKanGAS inh: inactive; NALP1 yeast inh: inactive; tim23-1 inh: inactive; NLRP3 yeast inh: inactive; TIM10 inh: inactive

What do the screens show for `CSCc1cc(N(C)c2ccccc2)nc(-c2ccccn2)n1`?
tim10-1 inh: inactive; SKKanGAS inh: 75; NALP1 yeast inh: inactive; tim23-1 inh: inactive; NLRP3 yeast inh: 67; TIM10 inh: inactive; NALP3 confirm: 71; Casp1 ASC ctr: 74; NALP3 retest: 81

Results for COc1ccc(NC(=O)n2ncc3c(C)cccc32)cc1 ?
tim10-1 inh: inactive; SKKanGAS inh: inactive; NALP1 yeast inh: inactive; tim23-1 inh: inactive; NLRP3 yeast inh: inactive; TIM10 inh: inactive

How did Cc1ccc(C)c(OCCC(=O)OCC(=O)NC2CCCC2)c1 do in these assays?
tim10-1 inh: inactive; SKKanGAS inh: inactive; tim23-1 inh: inactive; NLRP3 yeast inh: inactive; TIM10 inh: inactive

What do the screens show for `COc1ccc(/C=C/C(=O)NC(=S)N2CCOCC2)cc1`?
tim10-1 inh: inactive; SKKanGAS inh: inactive; NALP1 yeast inh: inactive; tim23-1 inh: inactive; NLRP3 yeast inh: inactive; TIM10 inh: inactive

Results for O=C(C[n+]1ccccc1)N/N=C/c1cc(Br)ccc1O ?
tim10-1 inh: inactive; SKKanGAS inh: inactive; NALP1 yeast inh: inactive; tim23-1 inh: inactive; NLRP3 yeast inh: 64; TIM10 inh: inactive; NALP3 confirm: 66; Casp1 ASC ctr: 51; NALP3 retest: 66

Results for Cc1cc(C(=O)COC(=O)c2csc3c2CCCC3)c(C)n1C ?
tim10-1 inh: inactive; SKKanGAS inh: inactive; NALP1 yeast inh: inactive; tim23-1 inh: inactive; NLRP3 yeast inh: 54; TIM10 inh: inactive; NALP3 confirm: 62; Casp1 ASC ctr: inactive; NALP3 retest: inactive

Results for Cc1ccc(C)c(NC(=O)CCN2CCC(C)CC2)c1 ?
tim10-1 inh: inactive; SKKanGAS inh: inactive; NALP1 yeast inh: inactive; tim23-1 inh: inactive; NLRP3 yeast inh: inactive; TIM10 inh: inactive

What do the screens show for `O=C(N/N=C/c1c[nH]c2ccccc12)C1CC1c1ccccc1` (stereo unspecified)?
tim10-1 inh: inactive; SKKanGAS inh: inactive; NALP1 yeast inh: inactive; tim23-1 inh: inactive; NLRP3 yeast inh: inactive; TIM10 inh: inactive

What do the screens show for `NC(=O)c1cc(S(=O)(=O)N2CCOCC2)ccc1Sc1ccccc1N`?
tim10-1 inh: inactive; tim23-1 inh: inactive; NLRP3 yeast inh: inactive; TIM10 inh: inactive

How did Cc1cccc(N=C2NN=C(c3ccc4c(c3)OCCO4)CS2)c1 do in these assays?
tim10-1 inh: inactive; SKKanGAS inh: inactive; NALP1 yeast inh: inactive; tim23-1 inh: inactive; NLRP3 yeast inh: inactive; TIM10 inh: inactive

How did COc1ccc(NS(=O)(=O)c2cccc(C(=O)NNC(=O)NCCCl)c2)cc1 do in these assays?
tim10-1 inh: inactive; SKKanGAS inh: inactive; NALP1 yeast inh: inactive; tim23-1 inh: inactive; NLRP3 yeast inh: inactive; TIM10 inh: inactive

How did COC(=O)CSC1=C(C#N)C(c2ccccc2F)CC(=O)N1 (stereo unspecified) do in these assays?
tim10-1 inh: inactive; SKKanGAS inh: inactive; NALP1 yeast inh: inactive; tim23-1 inh: inactive; NLRP3 yeast inh: inactive; TIM10 inh: inactive

What do the screens show for `Nc1c(-c2ccccc2)cnn1-c1cccc(Cl)c1`?
tim10-1 inh: inactive; SKKanGAS inh: inactive; NALP1 yeast inh: inactive; tim23-1 inh: inactive; NLRP3 yeast inh: 50; TIM10 inh: inactive; NALP3 confirm: 76; Casp1 ASC ctr: 59; NALP3 retest: 54

How did CN1CCS/C1=C/C=C1\SC(=S)N(CC(=O)O)C1=O do in these assays?
tim10-1 inh: inactive; SKKanGAS inh: inactive; NALP1 yeast inh: inactive; tim23-1 inh: inactive; NLRP3 yeast inh: inactive; TIM10 inh: inactive

How did COc1ccc([C@H]2CC(=O)C=C(c3cccc(F)c3OC)C2)cc1 do in these assays?
tim10-1 inh: inactive; tim23-1 inh: inactive; NLRP3 yeast inh: inactive; TIM10 inh: inactive

What do the screens show for `S=C(Nc1ccc(Cl)c(Cl)c1)NC1CCCCC1`?
tim10-1 inh: inactive; SKKanGAS inh: inactive; NALP1 yeast inh: inactive; tim23-1 inh: inactive; NLRP3 yeast inh: 53; TIM10 inh: inactive; NALP3 confirm: 59; Casp1 ASC ctr: 85; NALP3 retest: 68
